Results filed as inconclusive are left out. Where a call stands in place of a potency, no number is given. Calls of active or inactive are those of the source. Calls come from the whole dose curve; as a rule, active = well fitted inhibition curve with a large enough effect; inconclusive = small, poorly fitted or top-dose-only effect; inactive = flat fitted curve, though single readings scatter.
Potency is the fitted concentration of half-maximal effect.

The assay is described as follows: P-glycoprotein substrates identified in KB-8-5-11 adenocarcinoma cell line, qHTS therapeutic library screen (AID 1346987). Note: nearly all actives have a fitted effect of over 65% in size. Particulars: KB-8-5-11 (P-gp overexpressing) viability, CellTiter-Glo, 72 h; series mostly up to 44.5 µM. In a few lines: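 In this qHTS, P-gp-rich KB-8-5-11 cells received library compounds across a concentration range. Viability was quantified by luminescence after 72 h at 37 degree C.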
On the technique in general: qHTS replaces the single test concentration by a dilution series.
Consider `CN(C)CC#CCCC(=O)C(O)(c1ccccc1)C1CCC1` (stereo not drawn), for which the Potency result was “inactive”. With `CC(C)(O)C1CC(=O)C2(C)C(CCC3(C)C(c4ccoc4)OC(=O)C4OC432)C12CCC(=O)OC2` (stereo not drawn) the entry was “inactive”; with `COc1ccc(CCN(C)CCCOc2nsc(-c3ccccc3)n2)cc1OC`, “inactive”. With `CCCC(=O)O[C@]1(C(=O)COC(=O)CC)[C@@H](C)C[C@H]2[C@@H]3CCC4=CC(=O)C=C[C@]4(C)[C@@]3(F)[C@@H](O)C[C@@]21C` the entry was “inactive”; with `CC(C)=CCC/C(C)=C/COCC1OC(n2ccc(=O)[nH]c2=O)C(O)C1O` (stereo not drawn), “inactive”. For `NCCCC[C@H](NC(=O)[C@@H]1CCCN1C(=O)[C@@H]1CSSC[C@H](N)C(=O)N[C@@H](Cc2ccccc2)C(=O)N[C@@H](Cc2ccccc2)C(=O)N[C@@H](CCC(N)=O)C(=O)N[C@@H](CC(N)=O)C(=O)N1)C(=O)NCC(N)=O`, the Potency entry is “inactive”. With `C=CC(C)(C)c1[nH]c2ccccc2c1C[C@@H]1NC(=O)[C@H](C)NC1=O` the entry was “inactive”; with `COC1=C(C(=O)O)N2C(=O)[C@@H](NC(=O)[C@H](N)C3=CCC=CC3)[C@H]2SC1`, “inactive”. With `CCC(C)(C)OC(=O)N[C@@H](Cc1c[nH]c2ccccc12)C(=O)N[C@@H](CCSC)C(=O)N[C@@H](CC(=O)O)C(=O)N[C@@H](Cc1ccccc1)C(N)=O`, the Potency entry was “inactive”.

With `CC1(C)S[C@@H]2[C@H](NC(=O)[C@H](N)c3ccccc3)C(=O)N2[C@H]1C(=O)OCOC(=O)[C@@H]1N2C(=O)C[C@H]2S(=O)(=O)C1(C)C`, the Potency result is “inactive”. With `CC1(C)Oc2ncnc(N)c2N=C1c1ccc(C23CCC(CC(=O)O)(CC2)CC3)cc1` the entry was “inactive”; with `CC(=O)C=C=C1C(C)(C)CC(O)CC1(C)O[C@@H]1O[C@H](CO[C@H]2OC[C@](O)(CO)[C@H]2O)[C@@H](O)[C@H](O)[C@H]1O` (stereo partly drawn), “inactive”; with `CN(C)CCOc1cc(NS(=O)(=O)c2c(Cl)cc(C(F)(F)F)cc2Cl)ccc1Cl`, “inactive”. With `C=C[C@@]12COC(=O)C(=C)[C@@H]1[C@@H](O)[C@H](C(=C)C(=O)OC)[C@@H](O)C2` the entry was “inactive”; with `C=C(C)C(=O)O[C@H]1C[C@@](C)(O)C2(O)CCC(C)(/C=C3/OC(=O)C(COC)=C31)O2` (stereo partly drawn), 6.4 µM (active); with `CC(C)NC(=O)COc1cccc(-c2nc(Nc3ccc4[nH]ncc4c3)c3ccccc3n2)c1`, 8.2 µM (active). With `CC(=O)NC(C(=O)O[C@H]1CCC(C)(C)[C@@H]2CC=C3C(=O)OCC3(O)[C@@]12C)C(C)C` (stereo partly drawn) the entry was “inactive”; with `Cc1ccccc1CN1CCn2c1nc1c(c2=O)CN(Cc2ccccc2)CC1`, “inactive”.

Source of the values: PubChem BioAssay (NCATS).
